In PubChem BioAssay (NCATS) one finds Potency data, which are given here for 40 compounds.

Molecules are shown by their SMILES. Unmarked numbers belong to inactive results. Activity calls are given as the source filed them. No rule for the calls is given here.
Potency is read from the fitted curve at half-maximal effect.

The test concerns HIV-1 nucleocapsid protein NCp7 (binding to TG oligonucleotide). Kind of test: HIV Nucleocapsid (AID 346).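 Also: potency is for inhibitors that block NC binding and lower polarization.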 To be noted: HIV-1 NC / fluorescein-TGTGTGTG probe, fluorescence polarization. In a few lines: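 HIV-1 NC (100 nM) binding to fluorescein-labelled ssDNA TG4xF (10 nM) in Hepes pH 7.5, 250mM NaCl, 1uM ZnCl2, TCEP and 2-mercaptoethanol; compounds pin-transferred, 1 hr room temperature, fluorescence polarization read on CCD imager.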
On the technique in general: In fluorescence polarisation assays a small probe gives low polarisation when free and higher when bound to something large.
Regarding `COc1ccc(C(=O)N2CCC3(CCN(Cc4cc(C(F)(F)F)cc(C(F)(F)F)c4)CC3)CC2)cc1`, the Potency is over 20 µM.

As for `O=S(=O)(c1ccccc1)N1CCC2(CCN(c3ccncc3)CC2)CC1`, the Potency was over 20 µM. For `COc1ccc(-n2c(=O)c(-c3cccs3)nc3cnc(N(C)C)nc32)cc1`, the Potency is over 4 µM. For `CCNc1ncc2nc(-c3cc(F)cc(F)c3)c(=O)n(C[C@H]3CCCO3)c2n1`, the Potency is over 20 µM. For the compound `N#Cc1cccc(-c2nc3cnc(N4CCOCC4)nc3n(C3CC3)c2=O)c1`, the Potency is over 20 µM. In the case of `Cc1noc(C)c1-c1nc(NC2CCNCC2)c2ccccc2n1`, the Potency is over 20 µM. On to `COc1cccc(-c2cncnc2NCc2cccnc2)c1`, for which the Potency is over 20 µM. Take `COCCn1c(=O)c(-c2cn(C)c3ccccc23)nc2cnc(N3CCNCC3)nc21`: the Potency is over 20 µM. For `CN(C)C(=O)c1ccc(-c2ccc3ncnc(Nc4ccc(F)cc4)c3c2)cc1`, the Potency is over 20 µM. Consider `COc1ccccc1CNc1ncnc2ccc(-c3ccc4c(c3)OCO4)cc12`, for which the Potency was over 20 µM. Take `O=c1c(-c2ccccc2)nc2cncnc2n1Cc1ccc(F)cc1`: the Potency is over 20 µM. For the compound `N#CCCn1c(=O)c(-c2ccc(F)cc2)nc2cnc(Oc3cccc(Cl)c3)nc21`, the Potency is over 20 µM. As for `Cc1cnc(CNc2ccnc(-c3ccoc3)n2)cn1`, the Potency was over 20 µM.

Take `COCCn1c(=O)c(C)nc2cnc(OC)nc21`: the Potency was over 20 µM. Consider `COc1ccccc1-c1nc(NCc2cccnc2)c2ccccc2n1`, for which the Potency is over 20 µM. As for `CN(Cc1ccco1)c1ncncc1-c1cccnc1`, the Potency is over 20 µM.

In the case of `O=C(c1csnn1)N1CCC2(CCCN(c3ccc(-c4ccccc4)cc3)C2)CC1`, the Potency is over 20 µM. Turning to `FC(F)(F)c1ccccc1-c1ccc2ncnc(NC3CC3)c2c1`, the Potency was over 20 µM. As to `Cc1cnc(CNc2ncncc2-c2ccc3c(c2)OCO3)cn1`, the Potency is over 20 µM. In the case of `CN1CCN(c2ncc3nc(-c4cn(C)c5ccccc45)c(=O)n(CCC#N)c3n2)CC1`, the Potency is over 20 µM. Take `COc1ccc(-c2nc3cnc(Oc4ccccc4)nc3n(CCC#N)c2=O)cc1`: the Potency is 16.7 µM. For `CCNc1ncc2ncc(=O)n(C3CC3)c2n1`, the Potency is over 20 µM.

As to `COc1ccc2[nH]cc(CCNc3ccnc(-c4ccccc4C(F)(F)F)n3)c2c1`, the Potency is over 20 µM.

Take `O=c1c(CCc2ccccc2)nc2cncnc2n1Cc1ccccc1Cl`: the Potency is over 20 µM.

Regarding `CN(C)c1ncc2nc(-c3ccc(F)cc3)c(=O)n(C)c2n1`, the Potency was over 20 µM. For the compound `Cc1nc2cnc(N(C)C)nc2n(C[C@H]2CCCO2)c1=O`, the Potency is over 20 µM. For `Clc1ccccc1-c1nc(NCCN2CCOCC2)c2ccccc2n1`, the Potency is over 20 µM. Turning to `CC(=O)NCCNc1ccnc(-c2ccccc2C)n1`, the Potency was over 20 µM.

With `COC(=O)N1CCC2(CCN(Cc3ccccc3)CC2)CC1`, the Potency was over 20 µM.

Consider `COc1ccc(NC(=O)N2CCC3(CC2)CCN(C(=O)c2ccco2)CC3)cc1`, for which the Potency is over 20 µM. Consider `Cc1ccccc1-c1cncnc1NCc1cccnc1`, for which the Potency is over 20 µM. In the case of `COc1ncc2nc(CCc3ccccc3)c(=O)n(-c3ccccc3)c2n1`, the Potency was over 20 µM. For the compound `O=C(c1cccc(F)c1)N1CCC2(CC1)CCN(C(c1ccccc1)c1ccccc1)CC2`, the Potency was over 20 µM.

On to `COc1ccc(-n2c(=O)c(-c3cccc(Cl)c3)nc3cncnc32)cc1`, for which the Potency is over 4 µM. With `Cc1nc2cnc(N3CCOCC3)nc2n(Cc2cccs2)c1=O`, the Potency was over 20 µM.

Regarding `O=C(Nc1cccc(F)c1)N1CCCC2(CCN(C(=O)c3cccc(F)c3)CC2)C1`, the Potency was over 20 µM. `COc1cccc(Cn2c(=O)c(-c3cccc(C#N)c3)nc3cnc(Nc4ccccc4)nc32)c1`: the Potency is 0.198 µM (active). As for `Cc1nc2cnc(N(C)C)nc2n(CCc2ccccc2)c1=O`, the Potency was over 20 µM. The result for `Cc1noc(C)c1C(=O)N1CCC[C@@]2(CCN(c3ccccn3)C2)C1` reads over 20 µM; that for `CN(C)c1ncc2nc(-c3cc(F)cc(F)c3)c(=O)n(C[C@H]3CCCO3)c2n1`, over 20 µM.
